19 compounds from PubChem BioAssay (Tox21) can be followed below.

Several values for one entry are separate records, joined by “and”; a condition that tells them apart may be missing. Equal entries are not always repeated. Results filed as inconclusive are left out. Where a call stands in place of a potency, no number is given. Activity calls are given as the source filed them. The call rests on the fitted dose curve; in most records, active means well fitted cell-killing curve with a large enough effect in the repeat runs; inconclusive means weak or mixed curves, or effect the other way; inactive means flat fitted curve, though single readings scatter.
Potency means the concentration at half of the fitted maximal effect.

The test can be described thus: qHTS assay to identify small molecule antagonists of the retinoid acid receptor (RAR) signaling pathway - cell viability counter screen (AID 1159551). Further: nearly all actives have a fitted effect of over 35% in size. Conditions: C3RL4 cells viability, ATP luminescence (CellTiter-Glo), 6 h; series mostly up to 92.4 µM. In outline:
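C3RL4 RARE-luciferase line; cpds + retinol 1 uM final, 6 h, 37 C/5% CO2; CellTiter-Glo ATP luminescence, 30 min RT.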
A general note: Quantitative high-throughput screening tests each substance at several concentrations.
Consider `CC#C[C@]1(O)CC[C@H]2[C@@H]3C[C@H](C)C4=CC(=O)CC[C@]4(C)[C@H]3CC[C@@]21C`, for which the Potency entry was “inactive”.

Consider `CN`, for which the Potency entry is “inactive”.

On to `BrCCCBr`, for which the Potency entry is “inactive”.

`CC(C)C(Nc1ccc(C(F)(F)F)cc1Cl)C(=O)OC(C#N)c1cccc(Oc2ccccc2)c1` (centres undefined): the Potency result is “inactive”.

Take `CN1C2CCC(C)(C)C1CC(OC(=O)C(O)(c1cccs1)c1cccs1)C2` (centres undefined): the Potency entry is “inactive”.

As for `C[C@]12CC[C@H]3[C@@H](CCC4=CC(=O)CC[C@@H]43)[C@@H]1CC[C@@H]2OC(=O)CCc1ccco1`, the Potency result is “inactive”.

For `[O]=[Cr][O][Cr]=[O]`, the Potency result is “inactive”.

For `Oc1cccc(Cl)c1Cl`, the Potency entry was “inactive”.

For the compound `CNC(=O)CSP(=O)(OC)OC`, the Potency result is “inactive”.

Turning to `CCNS(=O)(=O)C(F)(F)C(F)(F)C(F)(F)C(F)(F)C(F)(F)C(F)(F)C(F)(F)C(F)(F)F`, the Potency result is “inactive”.

As for `CN1C(=O)[C@@H](NC(=O)c2cc3ccccc3[nH]2)N=C(c2ccccc2)c2ccccc21`, the Potency entry is “inactive”.

As to `ClSC(Cl)(Cl)Cl`, the Potency result is “inactive”.

On to `CCCCCCCCCCCCCCn1cc[n+](C)c1`, for which the Potency was 54.6 µM (active) and 60.4 µM (active).

In the case of `COc1ccc2c3c1O[C@H]1[C@H](O)CC[C@H]4[C@@H](C2)N(C)CC[C@@]341`, the Potency entry is “inactive”.

As to `CC(Cl)CCl` (centres undefined), the Potency entry is “inactive”.

In the case of `Cc1ccn2nc(S(=O)(=O)Nc3c(F)cccc3F)nc2n1`, the Potency result is “inactive”.

For `C[C@H]1[C@H](c2ccc(Cl)cc2)SC(=O)N1C(=O)NC1CCCCC1`, the Potency entry was “inactive”.

As to `Oc1ccc2[nH]cc(CCCCN3CC=C(c4ccccc4)CC3)c2c1`, the Potency entry is “inactive”.

Take `CC(C)=CCN1CC[C@@]2(C)c3cc(O)ccc3C[C@@H]1[C@@H]2C`: the Potency entry is “inactive”.
